Screening results from PubChem.
KCNQ2 pot: potentiators of rat KCNQ2 potassium channel; actives 0.54% (n = 310,000); CHO-K1 KCNQ2, FluxOR thallium flux fluorescence; active compounds read high; B-score at 10 µM; AID 2239, 2010; Potassium voltage-gated channel subfamily KQT member 2 (Rattus norvegicus), O88943;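 active means fluorescence ratio B-score at least 3 SD of library B-scores, with initial fluorescence B-score within 3 of them, cut at about 5.3 in these data; same plate scores as AID 2156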;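 further: B-score of peak minus minimum over baseline fluorescence ratio after K+ and Tl+ stimulus; positive B-score means potentiation of KCNQ2 with more thallium influx and brighter signal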
KCNQ2 block: rat KCNQ2 potassium channel inhibitors, primary screen, cell-based, CHO-K1, FluxOR thallium flux, B-score | Potassium voltage-gated channel subfamily KQT member 2 (Rattus norvegicus), O88943 | 20 min; active compounds read low | B-score at 10 µM | actives 1.1% (n = 310,000) | AID 2156, 2009;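 active means fluorescence ratio B-score at most minus 3 library SDs, with starting brightness B-score within 2 library SDs, cut at about -5.5 in these data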
Kir21 conf inh: mouse Kir2.1 channel blockers, retest, confirmation, cell-based, FluxOR thallium flux, duplicate; shares compounds with KCNQ2 pot; Kir2.1-expressing cells, FluxOR thallium flux fluorescence; active compounds read low; Tl flux remaining, % of negative control (active compounds read low), % at 10 µM; actives 41% (n = 2,300); AID 2032, 2009;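 active means Primary-screen hit whose thallium flux fell at least 3 control SD below untreated wells in both duplicates, with normal baseline fluorescence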
HEK293 Tl flux: parental HEK293 activity in Kir2.1 inhibitor counter-screen; FluxOR signal as % of negative control (100 = no effect), % at 10 µM; parental HEK293 cells, FluxOR thallium flux fluorescence; 0% = unstimulated blank wells; actives 19% (n = 2,300); shares compounds with KCNQ2 pot;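 active means dye signal at least 3 control SD above or below untreated wells in both duplicates, raw fluorescence within 3, either direction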;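 further: percent is based on the flux ratio of peak minus minimum fluorescence over baseline F0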
CHO-K1 Tl ctr: nonspecific thallium flux increase in parental CHO-K1, confirmation, counter-screen for KCNQ2 potentiator project, cell-based, FluxOR thallium flux, duplicate; shares compounds with KCNQ2 pot; actives 43% (n = 1,200); activity increase over 3SD of controls, % at 10 µM; parental CHO-K1 cells, FluxOR thallium flux fluorescence; zero = vehicle mean+3SD, 100% = vehicle-minus-blank window;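 active means signal rise of at least 3 SD above the untreated control mean, in both duplicate wells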;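 further: counter screen of KCNQ2 potentiator hits so any rise reflects channel-independent effects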
KCNQ1 sel pot: human KCNQ1 channel potentiation off-target, confirmation, selectivity assay for KCNQ2 potentiator project, cell-based, CHO, FluxOR thallium flux. shares compounds with KCNQ2 pot. CHO KCNQ1 stable, FluxOR thallium flux fluorescence; beyond 3SD, as % of vehicle-control signal. activation over 3SD threshold, % at 10 µM. actives 28% (n = 1,200). AID 2283, 2010;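 active means fluorescence ratio rise of at least 3 SD of vehicle wells above their mean, in both replicate wells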
Target sequence (P51787 whole entry, looked up): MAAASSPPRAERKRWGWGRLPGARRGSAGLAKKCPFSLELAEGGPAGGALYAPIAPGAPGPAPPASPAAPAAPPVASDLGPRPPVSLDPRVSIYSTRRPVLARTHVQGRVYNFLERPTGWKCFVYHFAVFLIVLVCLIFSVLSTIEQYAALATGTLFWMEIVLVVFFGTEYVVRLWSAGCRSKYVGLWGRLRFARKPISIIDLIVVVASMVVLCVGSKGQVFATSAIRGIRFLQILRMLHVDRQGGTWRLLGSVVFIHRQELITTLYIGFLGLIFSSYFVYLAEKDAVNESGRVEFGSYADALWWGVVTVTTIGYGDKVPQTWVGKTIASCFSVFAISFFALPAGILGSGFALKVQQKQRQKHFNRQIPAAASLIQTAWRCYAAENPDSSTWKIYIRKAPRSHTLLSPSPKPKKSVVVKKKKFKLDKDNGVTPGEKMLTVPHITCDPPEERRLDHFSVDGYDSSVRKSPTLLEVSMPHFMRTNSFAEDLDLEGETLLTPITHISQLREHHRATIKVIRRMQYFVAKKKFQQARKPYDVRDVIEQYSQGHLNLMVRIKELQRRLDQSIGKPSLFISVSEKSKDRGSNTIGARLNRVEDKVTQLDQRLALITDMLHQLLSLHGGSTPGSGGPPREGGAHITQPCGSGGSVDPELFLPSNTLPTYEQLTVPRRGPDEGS
KCNQ2 pot confirm: rat KCNQ2 channel potentiators, confirmation, cell-based, CHO, FluxOR thallium flux, duplicate | shares compounds with KCNQ2 pot | CHO-KCNQ2 cells, FluxOR thallium flux fluorescence | potentiation, less the hit threshold, % at 10 µM | actives 68% (n = 1,200);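 active means fluorescence ratio rising 3 SD or more over the vehicle control mean in both replicates, plus primary screen hit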;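 further: peak minus minimum thallium fluorescence divided by baseline after K/Tl stimulus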
Kir21 spec: mouse Kir2.1 channel activation off-target, confirmation, selectivity assay for KCNQ2 potentiator project, cell-based, HEK293, FluxOR thallium flux; activity over 3SD threshold, % at 10 µM; HEK293 Kir2.1, FluxOR thallium flux fluorescence; AID 2345, 2010; shares compounds with KCNQ2 pot; actives 2% (n = 1,200);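 active means fluorescence ratio rise of at least 3 SD above the vehicle-control mean, seen in both replicates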
KCNQ2 W236L pot: potentiators of retigabine-insensitive KCNQ2 W236L, mechanism study for KCNQ2 potentiator project, cell-based, rat KCNQ2 W236L, CHO, automated patch clamp; AID 2558, 2010; current increase over 3SD of negative controls (%), active compounds read high, % at 25 µM; actives 10% (n = 940); automated patch clamp current; shares compounds with KCNQ2 pot;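 active means current increase at least 3 SD of the untreated controls above them in both duplicate recordings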
Of the large screens only hits and unclear results are named; the others gave an inactive call (follow-up assays come after a bar, where shown). This is a sample that favours compounds with a hit; in the whole collection about 1.6% have one here.

CCn1cc(C(=O)NCc2ccc(C)cc2)c(=O)c2cc(S(=O)(=O)N(C)C)ccc21	none (no result: KCNQ2 pot)
Cc1ccc(O)c(NC(=S)NC(=O)Cc2ccc(Cl)cc2)c1	KCNQ2 pot 7 | Kir21 conf inh inactive | HEK293 Tl flux inactive | CHO-K1 Tl ctr 0.0 | KCNQ1 sel pot inactive | KCNQ2 pot confirm inactive | Kir21 spec inactive
CCC(C)c1ccccc1OCCCCN1CCCC1 (configuration not stated)	none
Cc1ccc(N(CC(=O)N/N=C/c2cccc(Br)c2)S(C)(=O)=O)cc1	none (no result: KCNQ2 pot)
Cc1nc(N2CCN(Cc3ccccc3)CC2)c(C#N)c2c1COC(C)(C)C2	none (no result: KCNQ2 pot) | Kir21 conf inh 60% | HEK293 Tl flux inactive
O=C(N/N=C/c1cccnc1)c1ccc(NC(=O)c2ccccc2Cl)cc1	none
CCOc1ccc2[nH]c(=O)c(C(c3nnnn3C3CCCCC3)N3CCN(CC)CC3)cc2c1 (configuration not stated)	none
O=C(NNc1ncc(C(F)(F)F)cc1Cl)c1ccc(Cl)c(Cl)c1	KCNQ2 pot 12.3 | Kir21 conf inh inactive | HEK293 Tl flux inactive | CHO-K1 Tl ctr inactive | KCNQ1 sel pot inactive | KCNQ2 pot confirm 1.2 | Kir21 spec inactive | KCNQ2 W236L pot 6.1%
O=C(CNC(=O)c1ccccc1)OCC(=O)N1N=C(c2ccc(Cl)cc2)CC1c1ccco1 (configuration not stated)	none (no result: KCNQ2 pot)
O=C(NC(=S)Nc1ccc(N2CCCCC2)cc1)c1ccco1	KCNQ2 pot 8.46 | Kir21 conf inh inactive | HEK293 Tl flux inactive | CHO-K1 Tl ctr 99.4 | KCNQ1 sel pot 4.1 | KCNQ2 pot confirm 39.7 | Kir21 spec inactive | KCNQ2 W236L pot inactive
CC1CC(C)C[N+](=C2C=C(N3CCCC3)CC(C)(C)C2)C1 (configuration not stated)	none (no result: KCNQ2 pot) | Kir21 conf inh inactive | HEK293 Tl flux inactive
COCCNCC(O)CON=C1c2ccccc2-c2ccccc21 (configuration not stated)	none (no result: KCNQ2 pot) | Kir21 conf inh 32.5% | HEK293 Tl flux inactive
COC(=O)CSc1ccc(S(=O)(=O)N2CCOCC2)cc1[N+](=O)[O-]	none
CN(C)S(=O)(=O)c1ccc(Cl)c(C(=O)Nc2ccc(S(=O)(=O)N3CCOCC3)cc2)c1	none (no result: KCNQ2 pot)
CCOc1ccc(C2CC(=O)N(Nc3ccc([N+](=O)[O-])cc3[N+](=O)[O-])C2=O)cc1 (configuration not stated)	none
Cc1cc(-c2csc3nc[nH]c(=S)c23)cc(C)c1C	KCNQ2 pot 14.7 | Kir21 conf inh inactive | HEK293 Tl flux 262.5% | CHO-K1 Tl ctr inactive | KCNQ1 sel pot inactive | KCNQ2 pot confirm 36.0 | Kir21 spec inactive | KCNQ2 W236L pot inactive
Cc1ccccc1C(OCC(O)CN1CCN(CCO)CC1)c1ccccc1 (configuration not stated)	none
CCC(=NCc1ccccc1)c1c(C(F)(F)F)[nH]n(-c2nc3ccccc3s2)c1=O	none (no result: KCNQ2 pot)
CCc1cccc(NC(=O)Cn2c(=O)c3cccn3c3ccccc32)c1	none (no result: KCNQ2 pot)
Cc1sc2nc(CN3CCOCC3)[nH]c(=S)c2c1C	KCNQ2 pot 19 | Kir21 conf inh inactive | HEK293 Tl flux 412% | CHO-K1 Tl ctr inactive | KCNQ1 sel pot inactive | KCNQ2 pot confirm 101 | Kir21 spec inactive | KCNQ2 W236L pot inactive
COc1ccc(-c2[nH]ncc2CNC(C)CCn2cccn2)cc1F (configuration not stated)	none
C=CCn1c(SCC(=O)NCCOC)nc2scc(-c3ccco3)c2c1=O	none (no result: KCNQ2 pot)
CCOC(=O)/C(=C\Nc1ccccc1C(F)(F)F)Sc1ncc(C(F)(F)F)cc1Cl	none (no result: KCNQ2 pot)
